# Data as given in article PMC5540273 (PLoS ONE, 2017).
# Tests used:
# [1] = system: AAK1; conditions: concentration: 1 μM, replicates: in singlicate; n = 1
# [2] = system: ABL1-nonphosphorylated; conditions: concentration: 1 μM, replicates: in singlicate; n = 1
# [3] = system: ABL1-phosphorylated; conditions: concentration: 1 μM, replicates: in singlicate; n = 1
# [4] = system: ABL2; conditions: concentration: 1 μM, replicates: in singlicate; n = 1
# [5] = system: ACVR1B; conditions: concentration: 1 μM, replicates: in singlicate; n = 1
# [6] = system: ACVR1; conditions: concentration: 1 μM, replicates: in singlicate; n = 1
# [7] = system: ACVR2A; conditions: concentration: 1 μM, replicates: in singlicate; n = 1
# [8] = system: ACVR2B; conditions: concentration: 1 μM, replicates: in singlicate; n = 1
# [9] = system: ACVRL1; conditions: concentration: 1 μM, replicates: in singlicate; n = 1
# [10] = system: T1, ADCK3; conditions: concentration: 1 μM, replicates: in singlicate; n = 1
# T1 construct: gene CABC1
# [11] = system: ADCK4; conditions: concentration: 1 μM, replicates: in singlicate; n = 1
# [12] = system: AKT1; conditions: concentration: 1 μM, replicates: in singlicate; n = 1
# [13] = system: AKT2; conditions: concentration: 1 μM, replicates: in singlicate; n = 1
# [14] = system: AKT3; conditions: concentration: 1 μM, replicates: in singlicate; n = 1
# [15] = system: ALK; conditions: concentration: 1 μM, replicates: in singlicate; n = 1
# [16] = system: T2, YSK4;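 note: kd values determined as follow-up on hits from a single-replicate KINOMEscan panel screen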
# T2 construct: gene MAP3K19
# 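Throughout, for %Inh: KINOMEscan kinase panel screen.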
SMILES,%Inh [1],%Inh [2],%Inh [3],%Inh [4],%Inh [5],%Inh [6],%Inh [7],%Inh [8],%Inh [9],%Inh [10],%Inh [11],%Inh [12],%Inh [13],%Inh [14],%Inh [15],Kd [16]
COc1ccc(-c2coc3ccc(-c4nnc(C)o4)cc23)cc1,0%,32%,7%,0%,12%,0%,5%,0%,27%,9%,0%,8%,0%,2%,0%,
Cc1ccc(NC(=O)Nc2ccccc2)cc1-c1ccc(C(=O)Nc2ccncc2)cc1 [GSK1398471],8%,0%,0%,16%,0%,0%,0%,0%,0%,19%,14%,1%,4%,0%,21%,71 nM
COC(=O)C(Cc1ccccc1)NC(=O)NC1CCN(c2ccnc(Nc3ccc(F)cc3)n2)C1 (stereo not shown) [GSK1379714],0%,0%,0%,0%,0%,6%,0%,6%,0%,21%,36%,0%,0%,0%,0%,1400 nM
CC(C)c1cc(-c2ccc3c(N)n[nH]c3c2)nc(N)n1 [GSK2250882],53%,0%,0%,13%,0%,0%,0%,0%,0%,13%,37%,0%,17%,0%,0%,
O=C(Nc1n[nH]c2nc(-c3cccs3)c(Br)cc12)C1CCCC1 [SB-743341],0%,48%,19%,5%,17%,0%,0%,7%,9%,7%,0%,0%,40%,0%,1%,
Cc1ccccc1Cn1ccn2c(=O)cc(N3CCOCC3)nc12 [GSK2269905],24%,0%,0%,11%,0%,25%,0%,0%,0%,16%,17%,0%,16%,0%,28%,
CS(=O)(=O)Cc1ccc(Nc2nccc(-c3c(-c4cccc(NC(=O)C5CCCCC5)c4)nn4ncccc34)n2)cc1 [GSK350559],0%,8%,15%,5%,0%,18%,0%,0%,0%,24%,0%,23%,4%,0%,29%,
COc1ccc(Nc2nccc(NCCNC(=O)Nc3cc(C)ccc3C)n2)cc1 [GSK1379899],0%,0%,0%,5%,0%,2%,2%,6%,0%,0%,0%,0%,0%,0%,1%,
COc1ccc(CSc2nnc(-c3ccc4nccn4c3)o2)cc1C(F)(F)F,16%,28%,13%,21%,23%,0%,7%,15%,21%,6%,6%,13%,4%,44%,29%,22 nM
Cc1ccc(NC(=O)Nc2ccccc2F)cc1-c1ccc(C(=O)Nc2ccncc2)cc1 [GSK1398477],28%,7%,0%,31%,3%,32%,21%,14%,5%,22%,25%,0%,22%,0%,25%,1500 nM
Cl.Cl.Cl.N#Cc1ccc(CCNc2nccc(-c3cccc(CN4CCNCC4)c3)n2)cc1 [GSK2137462],14%,10%,0%,9%,0%,11%,0%,0%,0%,23%,22%,0%,5%,5%,15%,
COc1ccc(Nc2nccc(-c3ccc(NC(=O)c4cc5cc(F)ccc5[nH]4)cc3)n2)cc1 [GSK1229496],65%,0%,0%,0%,23%,0%,0%,0%,0%,5%,29%,0%,0%,0%,17%,
COc1ccc(Nc2nccc(N3CCC(NC(=O)C(C)c4ccc(Cl)cc4)CC3)n2)cc1 (stereo not shown) [GSK1379812],23%,4%,0%,28%,0%,8%,0%,0%,0%,25%,18%,0%,0%,3%,18%,
